Compound activity as filed in PubChem.
Rows were chosen to be rich in hits. Some 5.3% of all compounds tested hit in one or more screens of this group.
MARV entry inh – inhibitors of Marburg virus binding or cell entry; AID 540276; Potency, µM (titrated, usually from 37.8 µM), usual class: inhibitors; Marburg virus pseudotyped entry inhibition, cell reporter; 300,000 tested, 1.8% active; calls by dose curve; tested in HEK293 cells
LASV entry inh – blocks Lassa virus binding to or entry into cells | AID 540256 | Lassa virus pseudotype entry inhibition, cell reporter | Potency, µM (highest dose often 37.9 µM), usual class: inhibitors | 300,000 tested, 1.2% active; calls by dose curve; tested in HEK293 cells; also: nearly all actives have a fitted effect of over 50% in size
Vaccinia mCherry – inhibitors of vaccinia virus infection (mCherry reporter signal). Vaccinia virus mCherry reporter infection, fluorescence. Potency, µM (doses to about 36.5 µM), actives largely listed as inhibitors. 310,000 tested, 0.63% active; calls by dose curve; tested in A549 cells; also: nearly all actives have a fitted effect of over 35% in size
FMDV inh – antivirals against foot and mouth disease virus; FMDV antiviral cell-based qHTS; Potency, µM (titrated, usually from 57.9 µM), actives largely listed as inhibitors; 410,000 tested, 1.2% active; AID 1159524; calls by dose curve; tested in HEK293T cells; also: read-out not given here; nearly all actives have a fitted effect of over 45% in size
VACV Venus inh – vaccinia inhibition (Venus reporter). 330,000 tested, 0.46% active. AID 720580. Vaccinia virus Venus reporter expression, fluorescence. Potency, µM (titrated, usually from 36.5 µM), usual class: inhibitors; calls by dose curve; tested in A549 cells; also: nearly all actives have a fitted effect of over 30% in size
HCV inhibitor – inhibitors of hepatitis C virus infection | AID 651820 | Huh7.5.1 HCVcc-Cre infection, luciferase reporter, 44 h | Potency, µM (titrated, usually from 41.8 µM), usual class: inhibitors | 340,000 tested, 3.4% active; active = well fitted inhibition curve with a large enough effect; inconclusive = small, poorly fitted or top-dose-only effect, or another doubt; inactive = no such curve, though single readings can be large or run the other way
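Luciferase read-out (15 sec integration) after a 15 min room-temperature substrate step quantifies HCVcc-Cre infection. Cells, 1,000 per well, had compound added 4 h post-plating, then virus at ~0.5 moi, and were cultured 44 h.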
A number is an active result; n = inactive; u = inconclusive; x = not tested or not shown; ! = repeats disagree; [ ] = another dose, or the depositor's remark.

SMILES | MARV entry inh | LASV entry inh | Vaccinia mCherry | FMDV inh | VACV Venus inh | HCV inhibitor
COc1ccc(-c2nn(-c3ccccc3)cc2C(=O)n2nnc3ccccc32)cc1 | n | n | n | 20µM | n | n
CC1CC(C)(C)NC(=S)N1CCC(=O)Nc1ccc2c(c1)OCCO2 (centres undefined) | 11µM | 3.5µM | u | u | u | u
Cc1ccc(C(=O)NS(=O)(=O)c2ccc(C)cc2)cc1 | n | x | x | n | x | n
COc1ccccc1NC1=CC(=O)CC(c2ccccc2)C1 (centres undefined) | n | 7.31µM | n | n | n | n
CCC1CCCCN1CCCNC(=O)c1cn(CC)c2ccc(S(=O)(=O)N3CCc4ccccc4C3)cc2c1=O (centres undefined) | u | u | n | n | n | 12.6µM
O=C(Nc1ccc(Oc2cccc(C(F)(F)F)c2)nc1)c1ccccc1 | u | u | n | u | n | u
COc1ccc(Br)cc1C(=O)Nc1ccccc1N1CCN(C(=O)c2ccccc2)CC1 | u | u | u | n | u | 11.2µM
CN(C)c1ccc(/C=C(\Cl)c2nc3ccccc3s2)cc1 | u | u | n | 10µM | n | u
O=C(Nc1ccc(OC(F)(F)F)cc1)Nc1cccc([N+](=O)[O-])c1 | u | u | 10µM | n | 10µM | u
Cc1ccc(NC(=O)Cc2ccccc2F)cc1S(=O)(=O)N1CCCCCC1 | x | x | x | n | x | 11µM
Cc1ccccc1NS(=O)(=O)c1ccc2[nH]cc(C(=O)N3CCCC3)c(=O)c2c1 | x | n | n | n | n | x
Cc1nn(-c2ccccc2)c(N)c1Sc1cccc([N+](=O)[O-])c1 | n | n | x | u | x | u
O=C(CN1c2ccccc2Sc2ccccc21)N/N=C/c1ccc([N+](=O)[O-])cc1 | 8.9µM | u | n | n | u | u
CCOC(=O)c1c(-c2ccc(C)o2)csc1NC(=S)NC(=O)c1cccs1 | u | 23µM | n | n | n | u
COc1cc2sc(-c3ccccc3OC)c(-c3ccc(OCCN4CCCCC4)cc3)c2cc1OC | x | x | n | u | u | 11µM
O=C(NCC(c1ccc2c(c1)OCO2)N1CCN(c2ccccc2)CC1)c1ccc(F)c(F)c1 (centres undefined) | x | u | n | u | n | x
Cc1c(-c2nc(-c3ccc(C(C)(C)C)cc3)no2)n(C)oc1=O | u | u | n | 63µM | n | n
O=C(Cn1ncc2ccsc2c1=O)N1CCN(c2ccc(Cl)cc2)CC1 | u | n | n | n | n | x
Cc1csc(=O)n1CC(=O)OC(C)C(=O)Nc1ccc(N(C)C)cc1 (centres undefined) | u | n | n | n | n | n
CC(Oc1ccccc1)C(=O)Nc1nnc2n1CCS2 (centres undefined) | x | n | n[7.34 µM] | n | n[7.34 µM] | x
COc1cccc(NC(=O)COc2ccccc2C(=O)Nc2ccccc2)c1 | x | x | n | x | n | x
CCC(=O)N1CCN(c2ccc(NC(=O)COc3ccccc3[N+](=O)[O-])cc2)CC1 | x | x | x | 28µM | x | 11µM
CC(=O)c1ccc(NC(=O)N2CCN(c3cccc(Cl)c3)CC2)cc1 | u | n | x | n | x | 12.6µM
O=C(NC(=C(Cl)Cl)S(=O)(=O)c1ccc(Cl)cc1)c1ccccc1 | x | x | x | 28µM | x | u
Cc1ccc(C(=O)N2CCN3C(=O)c4ccccc4C23c2ccc(Cl)cc2)cc1 (centres undefined) | u | u | x | n | u | 10µM
SMILES | MARV entry inh | LASV entry inh | Vaccinia mCherry | FMDV inh | VACV Venus inh | HCV inhibitor
CCOc1ccc(C(=O)Nc2ccc(-c3nc4cc(CC)ccc4o3)cc2)cc1 | x | n | u | n | n | x
CCc1ccc(Oc2nccc(-c3c(-c4ccc(F)cc4)ncn3C3CCNCC3)n2)cc1 | x | 11µM | x | x | x | x
CCCCn1c(=N)n(CCCOc2ccc(F)cc2)c2ccccc21 | 10µM | u | u | u | u | x
CS(=O)(=O)c1ccccc1C(=O)Nc1cccc(-c2nc3ccccc3o2)c1 | x | x | x | u | x | 11µM
CCOc1ccc(C(=O)Nc2ccc3nc(SCC(=O)N4CCc5ccccc54)sc3c2)cc1 | u | n | n | n | n | x
CCC(=O)Nc1ccc(C(=O)Cn2ncc(Cl)c(Cl)c2=O)cc1 | x | x | x | n | x | u
Cc1ccc(C(=O)N/N=C\c2ccc[nH]2)cn1 | n | n | n | n | n | 8.9µM
Cc1ccc(NC(=O)/C=C/c2ccco2)cc1S(=O)(=O)N1CCCCCC1 | x | x | x | n | x | 2.8µM
CCOc1cccc2sc(=NC(=O)c3ccco3)n(CC(=O)OC)c12 | u | n | n | n | n | 11µM
CCc1ccc(NC(=O)C(=O)NCC(c2cccnc2)N2CCN(c3ccc(F)cc3)CC2)cc1 (centres undefined) | x | n | n | n | u | x
CCOC(=O)c1c(-c2ccccc2)nnn1-c1nc(OCC)nc(N2CCCCC2)n1 | u | u | n | u | n | 6.3µM
O=C1OC(c2ccccc2)(c2ccc3cc(O)ccc3c2)c2ccccc21 (centres undefined) | 5.6µM | n | 7.9µM | n | u | u
CC(C)NC(=O)c1nn(C)c2c1CS(=O)(=O)c1ccccc1-2 | x | n | n | n | n | x
CCOC(=O)c1c(NC(=O)CSc2nnc(C)c(=O)[nH]2)sc2c1CCCC2 | n | n | x | n | x | n
C[C@@H]1[C@H](c2ccccc2)OCCS(=O)(=O)N1Cc1ccc(Cl)cc1 | x | x | n | x | n | x
CCOc1ccc(OCCNC(=O)c2cc(C3CC3)nc3c2cnn3C(C)C)cc1 | u | n | n | u | n | 3.16µM
CCOc1ccccc1NC(=O)Cn1ncc2c([nH]c3ccccc32)c1=O | x | u | n | n | n | x
COc1cccc(N(C(=O)Cn2nnc(-c3ccc(C)cc3)n2)C(C(=O)NC(C)(C)C)c2c[nH]c3ccccc23)c1 (centres undefined) | u | u | x | n | x | u
O=C(Nc1ccccc1)c1ccc(F)c(S(=O)(=O)N2CCOCC2)c1 | n | n | x | n | x | n
O=C(COc1ccccc1Cl)N(Cc1cccs1)C1CCS(=O)(=O)C1 (centres undefined) | n | 0.5µM | n | n | n | n
Cc1c(N)cccc1Cl | x | x | n | n | n | n
COC(=O)c1ccccc1NC(=O)CCC(=O)N1CCOc2ccccc21 | n | n | n | n | n | x
O=C(NCC(c1ccccc1)c1ccccc1)c1nn(-c2ccccc2F)nc1CO | n | u | n | 10µM | n | x
COc1ccccc1NS(=O)(=O)c1cc(NC(=O)c2ccncc2)ccc1N1CCCC1 | 11µM | u | n | n | n | u
CCc1cccc(NC(=O)CCN2C(=O)c3ccccc3Sc3ncccc32)c1 | x | n | n | n | n | x
SMILES | MARV entry inh | LASV entry inh | Vaccinia mCherry | FMDV inh | VACV Venus inh | HCV inhibitor
O=C(COc1ccc2ccc(=O)oc2c1)N1CCN(C(=O)C2COc3ccccc3O2)CC1 (centres undefined) | n | n | n | n | n | u
O=S(=O)(c1ccccc1)N1N=C(c2ccc(O)cc2)CC1c1ccco1 (centres undefined) | x | x | x | u | x | 10µM
CCn1cc(C(=O)NCCc2ccc(OC)c(OC)c2)c(=O)c2cc(S(=O)(=O)N(C)C3CCCCC3)ccc21 | 11µM | u | u | n | u | x
CC(=O)Nc1nc(C)c(-c2csc(Nc3ccccn3)n2)s1 | u | n | u | n | u | 10µM
CCCCn1c(NC(=O)c2ccccc2)c(C#N)c2nc3ccccc3nc21 | u | u | n | x | n | u
C[C@H]1CCC[C@@H](O)CCC/C=C/c2cc(O)cc(O)c2C(=O)O1 | u | n | u | 3.55µM | u | x
